High-throughput results as filed in PubChem BioAssay.
Rows were chosen to be rich in hits. Some 22% of all compounds tested hit in one or more screens of this group.
Cycloheximide cs: Cycloheximide Counterscreen for Small Molecule Inhibitors of Shiga Toxin | cell reporter, cycloheximide protein synthesis inhibition counterscreen | max response, % | hit rate 12% among 300,000 | AID 2314, 2010; in the data active = max response mostly above about 13%, no sharp cut-off; inactive = mostly below about 14%; note: read at 38.3 µM for the half of the compounds with a filed dose
Pf growth 96h: Primary qHTS for delayed death inhibitors of the malarial parasite plastid, 96 hour incubation | P. falciparum luciferase reporter growth, 96 h | Potency, µM (top dose mostly 28.7 µM), usual class: inhibitors | hit rate 6.9% among 320,000 | AID 504834, 2011
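P. falciparum expressing integrated firefly luciferase grown in erythrocytes (2% hematocrit, 0.05% parasitemia final) with compounds for 96 hours at 37 C, 5% CO2. Growth inhibition read as loss of luminescence after adding luciferase detection reagent.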
Pf growth 48h: Primary qHTS for delayed death inhibitors of the malarial parasite plastid, 48 hour incubation. hit rate 5.9% among 310,000. Potency, µM (highest dose often 28.7 µM), most hits filed as inhibitors. P. falciparum luciferase growth in erythrocytes, 48 h
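Erythrocytes infected with P. falciparum carrying an integrated firefly luciferase reporter (2% hematocrit, 0.1% parasitemia final) were exposed to compounds in RPMI 1640 with 0.5% Albumax at 37 C, 5% CO2. Growth inhibition was scored as reduced luminescence.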
LmPK inhibitor: qHTS Assay for Inhibitors of Leishmania Mexicana Pyruvate Kinase (LmPK) | Q27686 | purified LmPK, Kinase-Glo ATP luminescence, 1 h | Potency, µM (top dose mostly 57.5 µM), most hits filed as inhibitors | hit rate 0.37% among 290,000 | AID 1721, 2009
Target sequence (Q27686 whole entry, looked up): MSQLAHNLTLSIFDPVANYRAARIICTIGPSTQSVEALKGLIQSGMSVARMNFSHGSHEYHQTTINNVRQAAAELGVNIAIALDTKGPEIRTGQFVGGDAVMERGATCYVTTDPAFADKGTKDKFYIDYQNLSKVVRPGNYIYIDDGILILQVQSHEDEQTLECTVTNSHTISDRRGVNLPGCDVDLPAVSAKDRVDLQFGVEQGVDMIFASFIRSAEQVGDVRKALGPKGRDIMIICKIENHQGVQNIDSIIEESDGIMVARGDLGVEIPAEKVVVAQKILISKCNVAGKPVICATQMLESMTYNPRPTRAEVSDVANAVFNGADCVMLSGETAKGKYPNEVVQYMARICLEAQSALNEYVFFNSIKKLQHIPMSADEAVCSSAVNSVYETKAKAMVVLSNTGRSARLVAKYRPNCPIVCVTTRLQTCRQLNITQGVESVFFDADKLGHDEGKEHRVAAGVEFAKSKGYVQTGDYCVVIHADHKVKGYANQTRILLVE
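0.1 nM LmPK, 0.5 mM PEP, 0.1 mM ADP; 50 mM imidazole pH 7.2, 7 mM MgCl2, 50 mM KCl; 1 h RT. Kinase-Glo luminescence readout, normalized to no-enzyme (full inhibition) and uninhibited wells.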
Shiga inhibitor: A qHTS for Small Molecule Inhibitors of Shiga Toxin; Vero cells, Shiga toxin protein synthesis inhibition reporter; inhibition, % at 38.7 µM; hit rate 9.2% among 290,000; AID 2315, 2010; in the data active = inhibition mostly above about 28%, no sharp cut-off; inactive = mostly below about 43%
Numbers stand for hits; . = inactive; ? = inconclusive; / = no result shown; ! = repeats disagree; [ ] = another dose, or the depositor's remark. Unless noted, calls come from the whole dose curve; as a rule, active = well fitted inhibition curve with a large enough effect; inconclusive = small, poorly fitted or top-dose-only effect, or another doubt; inactive = no such curve, though single readings can be large or run the other way.

SMILES	Cycloheximide cs	Pf growth 96h	Pf growth 48h	LmPK inhibitor	Shiga inhibitor
Cc1ccc(C)c(Cn2nnc3c(=O)[nH]c(C4CCN(S(=O)(=O)c5ccc(S(=O)(=O)N(C)C)cc5)CC4)nc32)c1	.	.	?	.	.
CC1CC(C)CN(S(=O)(=O)c2ccc3oc(=O)ccc3c2)C1 (centres undefined)	.	.	.	.	.
CC(=O)c1ccc(NC(=O)CCS(=O)(=O)c2ccc3c(c2)n(C)c(=O)c(=O)n3C)cc1	.	9.28µM	.	.	.
Cc1ccc(C2=NCN(c3ccc(C(=O)O)cc3)C(=S)N2)cc1	39	.	.	.	.
CCOC(=O)c1c(S(=O)(=O)NCC(=O)Nc2cccc(C)c2)c(C)n(C)c1C	.	4.15µM	.	.	.
COc1ccccc1-n1cnnc1SCC(=O)c1cc(C)n(Cc2cccs2)c1C	39	/	.	.	38
COCC1CCCCN1C(=O)c1ccc2oc(CCCc3ccccc3)nc2c1 (centres undefined)	37	.	?	.	61
CCOc1cc2c(cc1OCC)C(c1ccccc1)N(c1ccc(C(=O)O)cc1)C(=O)C2 (centres undefined)	.	?	?	.	.
CCOc1ccc(CNC(=O)C2CCN(S(=O)(=O)c3ccc4c(c3)CCCC(=O)N4)CC2)cc1	.	9.3µM	9.3µM	.	.
Cc1ccc(NC(=S)NCC(C)C)cc1	35	.	.	.	40
CCOc1ccc(C(C)NC(=O)c2ccc3c(c2)NC(=O)C(C)S3)cc1OCC (centres undefined)	/	1.85µM	2.33µM	/	/
Cc1cccc(C)c1NC(=O)C1CCCN1C(=O)NCc1ccccc1 (centres undefined)	.	?	.	.	.
Cc1[nH]c2ccccc2c1C(=O)CN1CC=C(c2ccccc2)CC1	.	?	11.7µM	.	.
O=C(NC(=S)NCc1cccnc1)c1cc2ccccc2o1	30	?	.	.	.
CC1=NOC(=O)/C1=C\c1ccc(-c2ccc(Cl)c(C(=O)O)c2)o1	.	?	.	.	.
O=C(Nc1cccnc1)c1cc2cc(Br)ccc2o1	22	?	.	.	/
CCCCCCCCCCCCCCCCCCCCCCO	.	.	.	/	.
COCCN1C(=O)N[C@@H](c2ccco2)C(C(=O)OC)=C1C	/	/	/	.[11.5 µM]	/
COc1ccc(N2CCN(C(CNC(=O)C(=O)NCCCn3ccnc3)c3ccco3)CC2)cc1 (centres undefined)	.	?	?	.	.
Cc1[nH]c2ccccc2c1/C=C(\C#N)C(=O)NCC1CCCO1 (centres undefined)	18	.	.	.	.
Cc1nc(/N=C\N(C)C)sc1C(=O)Nc1ccccc1	.	.	.	.	50.7
Nn1cnc2scc(-c3ccc(Cl)cc3)c2c1=O	.	5.22µM	.	.	.
C/C(=N\NC(=O)c1ccccc1)c1c(O)n(C2CCCCC2)c(=O)[nH]c1=O	41	.	.	.	67
C/C(=N\NC(=O)c1ccoc1C)c1cccnc1	42	.	.	.	.
CC(=O)n1nc(-c2ccc(Cl)cc2)nc1NCc1ccco1	31.2	.	/	.	49.8
SMILES	Cycloheximide cs	Pf growth 96h	Pf growth 48h	LmPK inhibitor	Shiga inhibitor
Cc1nnc(N/N=C/c2ccc(-c3ccc(Br)cc3)o2)n1N	.	3.7µM	?	.	.
CCc1ccc(NS(=O)(=O)c2cccs2)cc1	.	/	.	.	.
C/C(=N\NC(=O)c1ccccc1O)c1c(O)n(Cc2ccccc2)c(=O)[nH]c1=O	25	.	.	.	.
CCCCCCCCSc1nnc2[nH]c(=O)cc(N)n12	.	.	.	.	.
O=C(Nc1ccccn1)c1ccc(Cl)s1	62.2	.	.	.	99.7
CCOC(=O)c1nn(-c2ccc(F)cc2)cc1O	52	.	.	.[11.5 µM]	115
N#CCCn1c(SCC(=O)c2c[nH]c3ccccc23)nc2ccccc21	.	?	.	.	.
O=[N+]([O-])c1ccccc1S(=O)(=O)N1CCN(Cc2ccsc2)CC1	.	.	.	.	.
Fc1ccc2nc(Nc3nc4c(F)cccc4s3)sc2c1	45.5	?	.	.	42.0
CC(=O)NC1C(=O)Nc2c(C)cc(C)cc21 (centres undefined)	.	.	.	.	.
O=C(Cn1cnc2scc(-c3ccc(F)cc3)c2c1=O)NCC(c1ccco1)N1CCCC1 (centres undefined)	/	?	.	/	/
CCCN1CCc2c(sc3nc(SCC)n(-c4ccccc4)c(=O)c23)C1	.	0.262µM	1.31µM	.	.
COc1ccc(/C(N)=N/OC(=O)CSc2ccc(C)cc2)cc1OC	.	?	/	.	.
COc1ccc(Nc2nc(-c3cc4cccc(OC)c4oc3=O)cs2)cc1	21	.	.	.	.
COc1cc(/C=C/C(=O)OCC(=O)NCCc2ccc(S(N)(=O)=O)cc2)ccc1OCC#N	/	.	.	/	/
O=C(Nc1cccc(-c2nn[nH]n2)c1)c1cccs1	.	?	.	.	.
COc1ccc2oc(=O)c(-c3csc(Nc4cccc(O)c4)n3)cc2c1	48	.	.	.	58
COc1ccc(N=NC2=C(O)CC(C)(C)CC2=O)cc1	47.0	?	.	.	124.5
CCCCCCSc1nnc2[nH]c(=O)cc(N)n12	.	5.2µM	?	.	.
CN1CCc2c(sc(NC(=O)c3ccc(S(=O)(=O)N4CCCCCC4)cc3)c2C(N)=O)C1	.	?	?	.	.
Nc1cccc2c(=O)c3ccccc3[nH]c12	.	1.9µM	1.9µM	.	.
N/C(=N\OC(=O)CCc1ccccc1)c1cccc(Br)c1	.	.	.	.	.
Cc1cccc(-n2ncc3c2CCCC3NC(=O)CC(F)(F)F)c1C (centres undefined)	.	.	.	.	.
CCC1CN(C(=O)NCc2ccc(C)cc2)c2cc(Cl)ccc2O1 (centres undefined)	.	.	.	.	.
Cc1ccc(NS(=O)(=O)c2ccc(OCC(N)=O)cc2)cc1	.	.	.[5.75 µM]	.	.
O=C(Nc1nc(-c2cc(Cl)sc2Cl)cs1)c1ccccc1	49	?	/	.	167
NC(=O)COC(=O)c1c2c(nc3ccccc13)CCCCC2	.	.	.	.	.
O=C(O)CCN1C(=O)c2ccccc2Sc2ncccc21	.	.	.	.	.
